Shown are actives, neighbours in structure and some others; about 2.4% of the full set was active somewhere.
D2 PAM-1 = positive allosteric modulators of human D2 dopamine receptor; P14416; HEK293 T-REx D2, calcium flux, EC20 dopamine potentiation; potentiation, % at 10 µM; actives 0.34% (n = 340,000);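 active = potentiation over 3 SD above the plate norm, cut at about 30% in these data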; note: 0% is about no effect
Target sequence (P14416 whole entry, looked up): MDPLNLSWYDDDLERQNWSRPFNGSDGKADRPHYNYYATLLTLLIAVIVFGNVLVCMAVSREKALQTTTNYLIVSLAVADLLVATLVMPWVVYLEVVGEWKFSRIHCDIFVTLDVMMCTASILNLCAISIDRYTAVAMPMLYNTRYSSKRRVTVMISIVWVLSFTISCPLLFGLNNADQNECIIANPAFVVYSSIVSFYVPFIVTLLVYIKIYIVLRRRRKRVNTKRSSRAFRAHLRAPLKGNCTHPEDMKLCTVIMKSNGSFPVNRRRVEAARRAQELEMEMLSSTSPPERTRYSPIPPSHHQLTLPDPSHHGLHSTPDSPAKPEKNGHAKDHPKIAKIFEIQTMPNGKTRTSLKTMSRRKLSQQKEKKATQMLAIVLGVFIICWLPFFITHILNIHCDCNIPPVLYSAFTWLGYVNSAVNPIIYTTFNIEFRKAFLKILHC
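Primary screen. Calcium kinetics in induced HEK293 T-REx D2 cells: compound pre-addition 180 s, EC20 dopamine, 180 s more.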
D2 PAM-2 = human D2 receptor positive allosteric modulation; AID 624464; P14416; actives 0.23% (n = 360,000); potentiation, % (no concentration beside the values); DiscoveRx D2 beta-arrestin cells, luminescence, 90 min; 100% = 57 uM dopamine signal; in the data active = potentiation above about 50%
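PathHunter D2 cells, attached overnight at 37 deg C, received compound in DMSO plus dopamine at EC20 (50 nM final) for 90 min at 37 deg C. Beta-arrestin recruitment was read as luminescence after 1 h with detection reagent at ambient temperature.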
D2 ag-1 = D2 dopamine receptor (human) agonism | activation, % at 2 µM | AID 485358 | actives 0.53% (n = 340,000) | P14416 | HEK293 T-REx D2 cells, calcium flux agonist mode;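 active = activation over 3 SD above normal in the single-dose calcium agonist read, cut at about 30% in these data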; note: 0% is about no effect
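HEK293 Trex D2 cells, tetracycline-induced, o/n 30 C 5% CO2; no-wash Ca dye, RT 30–90 min; 10-cycle baseline, 23 nl cpd added, kinetic Ca read 180 s; agonist hits = positive Ca response.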
D2 antagonist = antagonizes the human D2 dopamine receptor | P14416 | actives 2% (n = 340,000) | inhibition, % at 10 µM | HEK293 TREx D2 cells, calcium flux, dopamine EC80 | AID 485344; in the data active = inhibition above about 30%; inactive = below that, where a call was filed; note: 0% is about no effect
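Dopamine at EC80 is the agonist stimulus; test compounds precede it by 180 s. Calcium flux read kinetically in a force-coupled, inducible HEK293 T-REx D2 cell line.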
D2 ag-2 = activates the human D2 dopamine receptor; activation, % (no concentration beside the values); P14416; DiscoveRx PathHunter D2 beta-arrestin, luminescence, 90 min; 100% = 57 uM dopamine signal; actives 0.084% (n = 360,000); AID 624465; in the data active = activation above about 40%
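DiscoveRx PathHunter D2 beta-arrestin cells (2,100/well) attached overnight, then compound-stimulated 90 min at 37 C in HBSS/10 mM HEPES/0.1% Tween-20 buffer; beta-galactosidase complementation read by luminescence after 1 h at ambient temperature. Dopamine 57 uM final (EC100) as control.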
* marks the source's active call; other numbers are inactive results; . = no result shown.

SMILES	D2 PAM-1	D2 PAM-2	D2 ag-1	D2 antagonist	D2 ag-2
CCc1ccccc1N(C)C(=O)c1cc2c(=O)oc3ccccc3c2s1	5.3	.	-1.0	.	.
O=C(c1ccccc1)N1CCc2cc(CNS(=O)(=O)c3ccc(Cl)s3)ccc21	-2.5	.	-1.4	.	.
COc1cccc(NC(=O)Cn2nnc(-c3nc(-c4ccccc4)no3)c2N)c1	5.4	.	-0.1	.	.
COc1ccc(CCNC(=O)CCNC(=O)c2ccc(Br)cc2)cc1OC	-9.0	-2.4	34.9*	-8.0	0.5
Cc1ccc(NC(=O)CCC(=O)N/N=C/c2ccc(O)cc2)cc1	-13.9	-20.8	0.4	-24.6	-4.2
COc1ccc(N(C)S(=O)(=O)c2cccc(C(=O)NCC(c3cccs3)N(C)C)c2)cc1 (stereo unspecified)	-24.1	-37.4	1.3	46.1*	0.6
COC(=O)CNC(=O)CSc1nc2c(sc(=S)n2-c2ccccc2)c(=O)[nH]1	-15.3	-5.2	1.5	44.0*	3.5
Cc1cc2ncn(/N=C/c3ccc4c(c3)OCO4)c2cc1C	-0.6	-2.9	2.0	89.0*	-3.4
COc1cc2c(cc1OC)C(COc1ccc3c(C)cc(=O)oc3c1)N(C(=O)Cc1ccc(F)cc1)CC2 (stereo unspecified)	2.6	.	0.0	.	.
COc1ccc(N(C(=O)COc2ccc(Br)cc2)S(=O)(=O)c2ccc(C)cc2)cc1	4.0	.	0.7	.	.
COc1ccc(CC(=O)NCC2COc3ccccc3O2)cc1 (stereo unspecified)	3.8	-1.2	0.0	-6.0	2.1
Cc1cc2c(OCC(O)CNC3CCCCC3)cccc2[nH]1 (stereo unspecified)	-34.4	-11.5	25.3	60.2*	-3.2
O=S(=O)(CCn1cccc1)CCn1cccc1	30.2*	-20.9	-0.2	-14.3	-3.5
Cc1ccc(/C(N)=N/OC(=O)c2ccco2)cc1	-6.9	55.7*	0.8	-1.7	4.5
COc1ccc(C2CC(=O)Nc3c2c(C)nn3-c2nncc(-c3ccc(C)cc3)n2)c(OC)c1OC (stereo unspecified)	5.8	.	-1.7	.	.
O=C(CSCc1ccc(Cl)cc1)NN=C1CCCC1	14.6	-12.8	0.2	-7.7	2.1
CCCN1CCC(=O)N([C@H](COc2ccccc2)Cc2ccccc2)CC1	-4.0	-19.4	0.5	39.3*	-1.3
O=C(CCN1CCN(C(=O)c2ccco2)CC1)Nc1ccc(F)cc1	-26.7	-13.4	33.5*	11.3	0.2
COc1ccccc1-n1nnnc1SCc1cc2c(cc1Br)OCO2	43.5*	-13.6	0.2	-9.3	-1.7
CCCCC(=O)OCc1nc2ccccc2s1	42.4*	-23.3	-0.2	-9.3	-11.0
CSc1ccc(CN2CCCC(CO)(Cc3ccccc3)C2)cc1 (stereo unspecified)	-27.2	-12.0	0.0	51.0*	-1.7
CCOC(=O)N1CCN(Cc2ccccn2)CC1	44.2*	-3.1	0.2	13.7	-0.8
CCOC(=O)C(NC(=O)c1ccccc1)=C1C=C(C)OC(C)=C1	30.2*	-3.3	-0.5	11.8	-1.0
COc1ccc(NC(=O)C(=O)NCCN2CCN(C(=O)c3ccc(C)cc3)CC2)cc1	-21.6	-22.3	-1.7	46.0*	0.1
Cc1noc(C)c1CSc1nc2ccccc2s1	.	-0.9	-0.4	18.0	-1.7
SMILES	D2 PAM-1	D2 PAM-2	D2 ag-1	D2 antagonist	D2 ag-2
COc1ccc(N2CCN(CCCNC(=O)c3c(C)nn(-c4ccc(F)cc4)c3-n3cccc3)CC2)cc1	-3.8	.	-0.4	.	.
O=C(NNC(=O)c1cccs1)c1ccc([N+](=O)[O-])cc1	2.1	-9.2	1.0	61.3*	-3.2
COc1ccc(CNC(=O)C2CCC(CNS(=O)(=O)c3cccc4nsnc34)CC2)cc1 (stereo unspecified)	6.2	-2.1	-1.7	17.0	2.5
CN(Cc1ccc(F)cc1)C(=O)c1cc(COc2ccc(-n3cncn3)cc2)on1	1.9	66.6*	0.4	-9.7	1.9
O=[N+]([O-])c1ccccc1S(=O)(=O)N(CC(O)CN1CCCCC1)c1ccccc1 (stereo unspecified)	-8.1	-8.2	0.4	7.7	-3.6
C(=C\c1ccccc1)/CN1CCN(C(c2ccccc2)c2ccccc2)CC1	.	.	.	52.7*	.
COc1ccc([N+](=O)[O-])cc1NC(=O)C(C)OC(=O)Cn1[nH]c(=O)c2ccccc2c1=O (stereo unspecified)	-1.4	-6.0	-0.2	35.8*	-6.1
Cc1ccc2c(=O)c(C(=O)c3ccc(F)cc3)cn(CC(=O)NCc3ccco3)c2n1	-1.8	15.4	0.3	33.1*	5.2
CC(C)c1nc2ccc(NC(=O)C34CC5CC(CC(C5)C3)C4)cc2[nH]1	22.0	-16.6	0.3	33.3*	-1.8
CC(=O)Nc1ccccc1/C=C/c1ccc2c(C)ccc(O)c2n1	9.2	-9.4	1.8	33.2*	2.5
COc1ccc(OC)c(S(=O)(=O)N2CCN(CC(O)COc3ccc(C#N)cc3)CC2)c1 (stereo unspecified)	9.7	-5.9	-0.4	-15.9	-1.6

Assay outcomes as filed in PubChem.
